In PubChem BioAssay AID651599 (National Center for Advancing Translational Sciences (NCATS), 2012):
Results filed as inconclusive are left out. Where a call stands in place of a potency, no number is given. Active and inactive are the calls of the source. The call rests on the fitted dose curve; in most records, active means well fitted inhibition curve with a large enough effect; inconclusive means small, poorly fitted or top-dose-only effect; inactive means no such curve, though single readings can be large or run the other way.

Target: Tumor susceptibility gene 101 protein (Homo sapiens) (UniProt Q99816)
Test: qHTS Assay for Iinhibitors of HIV-1 Budding by Blocking the Interaction of PTAP/TSG101: Hit Validation in TR assay
Conditions: Tsg101 binding domain + Texas Red-labeled PTAP peptide, fluorescence polarization, 20 min; series mostly up to 57.5 µM
How it was run: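 Fluorescence polarization: Tsg101 binding domain (10 uM final) with Texas Red-labelled PTAP peptide (50 nM final) in HEPES pH 7.5, 0.15 M NaCl, Tween 20, EDTA, TCEP; 20 min binding at room temperature after compound addition.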
Potency means the concentration at half of the fitted maximal effect.

Chain of Tumor susceptibility gene 101 protein (Homo sapiens) (Q99816 whole entry, looked up): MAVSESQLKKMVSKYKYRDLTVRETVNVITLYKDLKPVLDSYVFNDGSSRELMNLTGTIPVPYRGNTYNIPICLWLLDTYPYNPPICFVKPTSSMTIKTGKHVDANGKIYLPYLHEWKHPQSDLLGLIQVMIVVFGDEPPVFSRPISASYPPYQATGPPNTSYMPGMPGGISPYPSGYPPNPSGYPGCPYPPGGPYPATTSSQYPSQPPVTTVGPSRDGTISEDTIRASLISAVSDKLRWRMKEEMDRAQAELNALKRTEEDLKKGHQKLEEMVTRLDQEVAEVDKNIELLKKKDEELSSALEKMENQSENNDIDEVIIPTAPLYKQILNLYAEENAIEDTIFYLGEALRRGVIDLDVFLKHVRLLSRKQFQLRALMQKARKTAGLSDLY

| SMILES | Potency |
| --- | --- |
| Cc1ccccc1-c1ccc(/C=C2/SC(N3CCOCC3)=NC2=O)o1 | inactive |
| CCOC(=O)c1c(C)oc2c1c(CN1CCN(C(=O)OCC)CC1)c(O)c1ccccc12 | inactive |
| Cc1ccc(N=Cc2c(O)ccc3ccccc23)cc1F | inactive |
| Nc1ccc2c3c(cccc13)C(=O)N(c1ccccc1)C2=O | inactive |
| CN1c2ccc(C=O)c3c(C=O)ccc(c23)N(C)C1(C)C | inactive |
| O=C1c2ccccc2-c2onc3ccc(NCc4ccco4)c1c23 | inactive |
| C[C@H](O)C(=O)C1=Nc2c(nc(N)[nH]c2=O)NC1 | inactive |
| CCOc1ccc(-c2nn(-c3ccccc3)cc2/C=C2\SC(=S)N(C3CCS(=O)(=O)C3)C2=O)cc1 (stereo not drawn) | inactive |
| CCn1c(/C=C/c2cc[n+](C)cc2)nc2ccccc21 | inactive |
| O=C1c2cccc3c(O)ccc(c23)C(=O)N1Cc1ccco1 | inactive |
| Brc1ccc(C2=CC(c3cccs3)n3ncnc3N2)cc1 (stereo not drawn) | inactive |
| COc1ccc(/C=C2/N=C(c3cccs3)OC2=O)cc1OC(C)C | inactive |
| COc1cccc(NC(=O)/C(C#N)=C/c2ccc(-c3ccc(C)cc3)o2)c1 | inactive |
| O=C1CCNc2ccc(-c3ccccc3)cc21 | inactive |
| Cc1cccc(NC(=S)NCCC(c2ccccc2)c2ccccc2)c1 | inactive |
| O=C(NCCc1ccc(F)cc1)c1cccc2c1C(=O)c1ccc(N3CCC(Cc4ccccc4)CC3)cc1S2(=O)=O | inactive |
| O=C1Nc2ccc(F)cc2C12Nc1ccccc1-c1nnc(SCc3ccccc3F)nc1O2 (stereo not drawn) | inactive |
| COc1c([N+](=O)[O-])c(=O)n(-c2ccccc2)c2ccccc12 | inactive |
| CCN(CC)c1nc2ccccc2nc1C(C#N)C(=O)NCCc1ccccc1 (stereo not drawn) | inactive |

| SMILES | Potency |
| --- | --- |
| CC1CC=C2C(C#N)=C(N)C(C#N)(C#N)C(c3cccs3)C2C1 (stereo not drawn) | inactive |
| COc1ccc2nc3ccccc3[n+]([O-])c2c1 | inactive |
| CCSC1=NSC2=NC(=O)/C(=C\c3coc4ccccc4c3=O)C(=N)N12 | inactive |
| CC(C)(C)c1cc[n+](-c2[nH]c(=O)sc2/C=N/NC(=O)c2ccccc2[O-])cc1 | inactive |
| CSC1=NSC2=NC(=O)/C(=C\c3coc4ccccc4c3=O)C(=N)N12 | inactive |
| N#C/C(=C\c1ccccn1)c1nc2ccccc2s1 | inactive |
| Cc1ccc(-c2nc(C=Nc3ccc(O)cc3)c(O)o2)cc1 | inactive |
| C=C1CCN(c2ccc(C(=O)O)cc2[N+](=O)[O-])CC1 | inactive |
| O=c1ccc2cc3c4c(c2o1)CCCN4CCC3 | inactive |
| COc1cc(OC)c(-c2cc(C(=O)O)ccc2OC)c(OC)c1 | inactive |
| CC(=O)N/N=C/c1cc(C(C)C)cc(/C=N/NC(C)=O)c1O | inactive |
| CCN(CC)c1ccc2cc(NC(=O)CCC(=O)O)c(=O)oc2c1 | inactive |
| Cc1cc(Nc2cccc(Cl)c2C)n2ncnc2n1 | inactive |
| CCN(CC)c1ccc2c(-c3ccc(S(=O)(=O)O)cc3S(=O)(=O)[O-])c3ccc(=[N+](CC)CC)cc-3oc2c1 | 130 nM (active) |
| Oc1ccc2ccc3cccc[n+]3c2c1 | inactive |
| Cc1ccc[n+](-c2nc([O-])sc2/C=N/Nc2ccc([N+](=O)[O-])cc2)c1 | inactive |
| O=c1oc2ccccc2nc1/C=C(\O)c1ccc(Br)cc1 | inactive |
| O=[N+]([O-])c1ccc(-c2cn3nc(-c4ccccc4)c(-c4ccccc4)nc3n2)cc1 | inactive |
| CC(=O)Nc1ccc2cc3ccc(NC(C)=O)cc3nc2c1 | inactive |
